# Test results from PubChem BioAssay (NCATS).
# Values joined by “and” are separate entries in the source; they are usually repeats but may differ in a detail not shown here. Equal values may be shown once. Unmarked numbers belong to inactive results. Records with an inconclusive call do not appear. Where a call stands in place of a potency, no number is given. Active and inactive are the calls of the source. Unless noted, calls follow the shape of the dose curve; as a rule, active = well fitted curve in the direction sought with a large enough effect; inconclusive = small, poorly fitted or top-dose-only effect, or another doubt; inactive = no such curve, though single readings can be large; an effect the other way counts as inactive or inconclusive.
# Experiments:
# UISO = assay: qHTS assay to identify novel small-molecules to repurpose for Merkel cell carcinoma treatment (AID 1296009); details: MCC and control cell lines, CellTiter-Glo viability, 72 h; series mostly up to 46 µM; also: nearly all actives have a fitted effect of over 60% in size; also: potency is read from the fitted curve at half-maximal effect
# In short: (§1)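 72 hr, 37 degree celsius; NPC 8-pt / MIPE 11-pt dose response; compound pinned in DMSO; CellTiter-Glo, 10 min RT, luminescence; normalized to no-cell and DMSO controls.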
# WaGa = assay: as above; details: MCC and control cell lines, CellTiter-Glo viability, 72 h; series mostly up to 46 µM
# In short: as §1
# C33A = assay: Primary qHTS to identify gynecologic anti-cancer compounds using libraries of approved drugs and bioactive compounds (AID 1345084); details: Gynecologic cancer cell panel viability, ATPlite luminescence, 48 h; series mostly up to 57.5 µM; also: nearly all actives have a fitted effect of over 55% in size; also: potency is read from the fitted curve at half-maximal effect
# In short: (§2)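 48 h compound exposure at 37 C, 5% CO2; five-point qHTS. ATPlite luminescence readout of cell ATP.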
# CAOV3 = assay: as above; details: Gynecologic cancer cell panel viability, ATPlite luminescence, 48 h; series mostly up to 57.5 µM
# In short: as §2
# CASKI = assay: as above; details: Gynecologic cancer cell panel viability, ATPlite luminescence, 48 h; series mostly up to 57.5 µM
# In short: as §2
# Es-2 = assay: as above; details: Gynecologic cancer cell panel viability, ATPlite luminescence, 48 h; series mostly up to 57.5 µM
# In short: as §2
# HeLa = assay: as above; details: Gynecologic cancer cell panel viability, ATPlite luminescence, 48 h; series mostly up to 57.5 µM
# In short: as §2
# Hek293T = assay: as above; details: Gynecologic cancer cell panel viability, ATPlite luminescence, 48 h, control line for the selectivity index; series mostly up to 57.5 µM
# In short: as §2
# JEG-3 = assay: as above; details: Gynecologic cancer cell panel viability, ATPlite luminescence, 48 h; series mostly up to 57.5 µM
# In short: as §2
# OV90 = assay: as above; details: Gynecologic cancer cell panel viability, ATPlite luminescence, 48 h; series mostly up to 57.5 µM
# In short: as §2
# PA-1 = assay: as above; details: Gynecologic cancer cell panel viability, ATPlite luminescence, 48 h; series mostly up to 57.5 µM
# In short: as §2
# SKOV3 = assay: as above; details: Gynecologic cancer cell panel viability, ATPlite luminescence, 48 h; series mostly up to 57.5 µM
# In short: as §2
# Tov-21-G = assay: as above; details: Gynecologic cancer cell panel viability, ATPlite luminescence, 48 h; series mostly up to 57.5 µM
# In short: as §2
# Tov112D = assay: as above; details: Gynecologic cancer cell panel viability, ATPlite luminescence, 48 h; series mostly up to 57.5 µM
# In short: as §2
# [1] = Drug repurposing screens with cells derived from glioblastoma tumor samples (AID 1345199); details: GBM patient neurospheres viability, ATP luminescence, 48 h; also: nearly all actives have a fitted effect of over 40% in size; also: potency is read from the fitted curve at half-maximal effect
# In short: (§3)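 Four patient lines of CD133+ GBM neurospheres were screened at several concentrations; hits were retested in those lines plus three slower-growing GBM lines, using 48-hour treatment and ATP-based viability.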
# astro = assay: as above; details: viability, ATP luminescence, 48 h; series mostly up to 45.9 µM
# In short: as §3
# [2] = molecular target: Nuclear receptor subfamily 1 group I member 2 (Rattus norvegicus) (UniProt Q9R1A7); assay: qHTS assay for small molecule activators of the rat pregnane X receptor (rPXR) signaling pathway (AID 651751; call rule not given here); details: rPXR reporter cells, luciferase (One-Glo), 24 h
# [3] = qHTS assay for small molecule activators of the human pregnane X receptor (PXR) signaling pathway (AID 720659; call rule not given here)
# [4] = qHTS assay to identify inhibitors of the type 1 interferon - major histocompatibility complex class I in skeletal muscle: Counter screen cell viability and HiBit confirmation (AID 1347412); details: iHSKM muscle cells + IFN-b, HiBiT or CellTiter-Glo, 24 h; Potency: HiBiT; Viability, at 45.9 µM (top of the series); also: nearly all actives have a fitted effect of over 60% in size; also: potency is read from the fitted curve at half-maximal effect
# In short: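 Luminescence read-out: Nano-Glo HiBiT lytic signal from C-terminally HiBiT-tagged HLA-B in CRISPR-edited human myoblasts, plus CellTiter Glo ATP as viability counter screen. IFN-beta 4.0 ng/ml; 24 hrs treatment at 37 C, 5% CO2.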
# [5] = at 45.9 µM (top of the series), tumour line B
# [6] = at 45.9 µM (top of the series), tumour line D
# [7] = at 46 µM (top of the series), tumour line A
# [8] = at 46.1 µM (top of the series), tumour line C
# Nuclear receptor subfamily 1 group I member 2 (Rattus norvegicus), sequence (Q9R1A7 whole entry, looked up): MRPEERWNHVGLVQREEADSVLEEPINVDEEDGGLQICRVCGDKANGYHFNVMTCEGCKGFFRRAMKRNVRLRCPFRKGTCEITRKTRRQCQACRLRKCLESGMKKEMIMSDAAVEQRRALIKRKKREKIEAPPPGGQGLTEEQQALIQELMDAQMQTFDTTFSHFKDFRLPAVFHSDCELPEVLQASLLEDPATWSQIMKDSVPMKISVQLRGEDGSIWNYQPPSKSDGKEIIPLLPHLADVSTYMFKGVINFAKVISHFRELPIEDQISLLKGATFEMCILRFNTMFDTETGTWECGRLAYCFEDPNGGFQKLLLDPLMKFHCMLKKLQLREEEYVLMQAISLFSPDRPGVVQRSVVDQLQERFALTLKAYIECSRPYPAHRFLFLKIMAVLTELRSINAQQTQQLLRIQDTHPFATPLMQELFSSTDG
structure (smiles),measurement,setting,value
Cc1cn([C@H]2C=C[C@@H](CO)O2)c(=O)[nH]c1=O,Potency,UISO,inactive
same,Potency,WaGa,inactive
same,Potency,C33A,inactive
same,Potency,CAOV3,inactive
same,Potency,CASKI,inactive
same,Potency,Es-2,inactive
same,Potency,HeLa,inactive
same,Potency,Hek293T,inactive
same,Potency,JEG-3,inactive
same,Potency,OV90,inactive
same,Potency,PA-1,inactive
same,Potency,SKOV3,inactive
same,Potency,Tov-21-G,inactive
same,Potency,Tov112D,inactive
same,"activity, negative = cell killing",[1]; [5],-6.16%
same,"activity, negative = cell killing",[1]; [6],-7.24%
same,"activity, negative = cell killing",[1]; [7],-20.7%
same,"activity, negative = cell killing",[1]; [8],-21.2%
same,Potency,astro,inactive
same,max response,[2],0.921% and -1.01% and -5.21%
same,outcome,[3],inactive
Cc1cnc(C(=O)NCCc2ccc(S(=O)(=O)NC(=O)NC3CCCCC3)cc2)cn1,Potency,UISO,inactive
same,Potency,WaGa,inactive
same,Potency,C33A,inactive
same,Potency,CAOV3,inactive
same,Potency,CASKI,inactive
same,Potency,Es-2,inactive
same,Potency,HeLa,inactive
same,Potency,Hek293T,inactive
same,Potency,JEG-3,inactive
same,Potency,OV90,inactive
same,Potency,PA-1,inactive
same,Potency,SKOV3,inactive
same,Potency,Tov-21-G,inactive
same,Potency,Tov112D,inactive
same,"activity, negative = cell killing",[1]; [5],-8.45%
same,"activity, negative = cell killing",[1]; [6],-17.1%
same,"activity, negative = cell killing",[1]; [8],18%
Nc1ccn([C@H]2CC[C@@H](CO)O2)c(=O)n1,Potency,UISO,inactive
same,Potency,WaGa,inactive
same,Potency,C33A,inactive
same,Potency,CAOV3,inactive
same,Potency,CASKI,inactive
same,Potency,Es-2,inactive
same,Potency,HeLa,inactive
same,Potency,Hek293T,inactive
same,Potency,JEG-3,inactive
same,Potency,OV90,inactive
same,Potency,PA-1,inactive
same,Potency,SKOV3,inactive
same,Potency,Tov-21-G,inactive
same,Potency,Tov112D,inactive
same,"activity, negative = cell killing",[1]; [5],-3.23%
same,"activity, negative = cell killing",[1]; [6],-22.8%
same,"activity, negative = cell killing",[1]; [8],-9.64%
same,max response,[2],4.04% and 0.741%
same,outcome,[3],inactive
Cc1ccc(-c2cc(C(F)(F)F)nn2-c2ccc(S(N)(=O)=O)cc2)cc1,Potency,UISO,inactive
same,Potency,WaGa,inactive
same,Potency,C33A,inactive
same,Potency,CAOV3,inactive
same,Potency,CASKI,inactive
same,Potency,Es-2,inactive
same,Potency,HeLa,inactive
same,Potency,Hek293T,inactive
same,Potency,JEG-3,inactive
same,Potency,OV90,inactive
same,Potency,PA-1,inactive
same,Potency,SKOV3,inactive
same,Potency,Tov-21-G,inactive
same,Potency,Tov112D,inactive
same,"activity, negative = cell killing",[1]; [5],2.4%
same,"activity, negative = cell killing",[1]; [8],15.9%
same,Potency,[1]; tumour line A,8.91 µM (active)
same,Potency,astro,inactive
COc1ccc2c(c1)c(CC(=O)O)c(C)n2C(=O)c1ccc(Cl)cc1,Potency,UISO,inactive
same,Potency,WaGa,inactive
same,Potency,C33A,inactive
same,Potency,CAOV3,inactive
same,Potency,CASKI,inactive
same,Potency,Es-2,inactive
same,Potency,HeLa,inactive
same,Potency,Hek293T,inactive
same,Potency,JEG-3,inactive
same,Potency,PA-1,inactive
same,Potency,SKOV3,inactive
same,Potency,Tov-21-G,inactive
same,Potency,Tov112D,inactive
same,"activity, negative = cell killing",[1]; [5],-14.6%
same,"activity, negative = cell killing",[1]; [6],-6.82%
same,"activity, negative = cell killing",[1]; [7],-26.1%
same,"activity, negative = cell killing",[1]; [8],-12.3%
same,max response,[2],-2.59% and -3.57%
same,outcome,[3],inactive
Clc1ccc2c(c1)C(N1CCNCC1)=Nc1ccccc1O2,Potency,UISO,inactive
same,Potency,WaGa,inactive
same,Potency,C33A,inactive
same,Potency,CAOV3,inactive
same,Potency,CASKI,inactive
same,Potency,Es-2,inactive
same,Potency,HeLa,inactive
same,Potency,Hek293T,inactive
same,Potency,JEG-3,inactive
same,Potency,OV90,inactive
same,Potency,PA-1,inactive
same,Potency,SKOV3,inactive
same,Potency,Tov-21-G,inactive
same,Potency,Tov112D,inactive
same,"activity, negative = cell killing",[1]; [5],-27.8%
same,"activity, negative = cell killing",[1]; [6],-2.29%
same,"activity, negative = cell killing",[1]; [8],-0.706%
same,Potency,[1]; tumour line A,14.1 µM (active)
CC(C)NCC(O)c1ccc(O)c(O)c1 (stereo unspecified),Potency,WaGa,3.32 µM (active) and 18.8 µM (active)
same,Potency,C33A,inactive
same,Potency,CASKI,inactive
same,Potency,Es-2,inactive
same,Potency,HeLa,inactive
same,Potency,Hek293T,inactive
same,Potency,JEG-3,inactive
same,Potency,SKOV3,inactive
same,Potency,Tov-21-G,inactive
same,Potency,Tov112D,inactive
same,"activity, negative = cell killing",[1]; [5],-7.24%
same,"activity, negative = cell killing",[1]; [6],4.85%
same,"activity, negative = cell killing",[1]; [8],7.09%
same,max response,[2],-3.83% and 3.86%
O=C1c2c(O)ccc(O)c2C(=O)c2c(NCCNCCO)ccc(NCCNCCO)c21,Potency,UISO,526 nM (active) and 668 nM (active)
same,Potency,WaGa,74.3 nM (active) and 4.7 nM (active)
same,Potency,C33A,2.51 µM (active)
same,Potency,CASKI,2.82 µM (active)
same,Potency,HeLa,15.8 µM (active)
same,Potency,Hek293T,10 µM (active)
same,Potency,JEG-3,11.2 µM (active)
same,Potency,OV90,28.2 µM (active)
same,Potency,Tov-21-G,28.2 µM (active)
same,"activity, negative = cell killing","[1]; at 20 µM (top of the series), tumour line C",-23.1%
same,Potency,[1]; tumour line A,3.98 µM (active)
same,Potency,[1]; tumour line B,8.91 µM (active)
same,Potency,[1]; tumour line D,5.62 µM (active)
same,Potency,[4],1.76 µM (active)
OCCN1CCN(CCCN2c3ccccc3Sc3ccc(C(F)(F)F)cc32)CC1,Potency,UISO,inactive
same,Potency,WaGa,20.9 µM (active)
same,Potency,C33A,inactive
same,Potency,Es-2,inactive
same,Potency,HeLa,inactive
same,Potency,JEG-3,inactive
same,Potency,PA-1,inactive
same,Potency,SKOV3,inactive
same,Potency,Tov-21-G,inactive
same,Potency,Tov112D,inactive
same,"activity, negative = cell killing",[1]; [8],-28.6%
same,Potency,[1]; tumour line A,1.26 µM (active)
same,Potency,[1]; tumour line D,10 µM (active)
same,Potency,astro,22.4 µM (active)
same,Potency,[4],inactive
N[C@@H](Cc1c[nH]c2ccc(O)cc12)C(=O)O,Potency,C33A,inactive
same,Potency,CAOV3,inactive
same,Potency,CASKI,inactive
same,Potency,Es-2,inactive
same,Potency,HeLa,inactive
same,Potency,Hek293T,inactive
same,Potency,JEG-3,inactive
same,Potency,PA-1,inactive
same,Potency,SKOV3,inactive
same,Potency,Tov-21-G,inactive
same,Potency,Tov112D,inactive
same,"activity, negative = cell killing",[1]; [5],-15.2%
same,"activity, negative = cell killing",[1]; [6],-5.01%
same,"activity, negative = cell killing",[1]; [7],-33.5%
same,"activity, negative = cell killing",[1]; [8],-4.77%
same,max response,[2],2.83%
same,outcome,[3],inactive
CC(COc1ccccc1)N(CCCl)Cc1ccccc1 (stereo unspecified),Potency,C33A,inactive
same,Potency,CASKI,inactive
same,Potency,Es-2,inactive
same,Potency,HeLa,inactive
same,Potency,Hek293T,inactive
same,Potency,JEG-3,inactive
same,Potency,OV90,inactive
same,Potency,PA-1,inactive
same,Potency,SKOV3,inactive
same,Potency,Tov-21-G,inactive
same,Potency,Tov112D,inactive
same,"activity, negative = cell killing",[1]; [5],-26.4%
same,"activity, negative = cell killing",[1]; [8],-13%
same,Potency,[1]; tumour line A,20 µM (active)
